This is part of a sample that, as a whole, favours compounds with a hit. Of some 83,000 tested, about 20% had one in any assay.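 Each cell line was grown in a 96-well plate and treated with one concentration of compound for 48 hours. Values below 10 were considered active.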 Values without a mark were called inactive. Active and inactive are the calls of the source.

The assay relates to MDA-MB-468 breast. Description: NCI-60 one-dose screen, 48 h (100 = growth as untreated, 0 = no growth, -100 = all killed). The following applies: 10 µM unless noted.
Take `Cc1ccc(C(C)C)c(O)c1NC(=O)OC(C)C`: the growth is 97.5%.

As to `CCOC(=O)c1c(C)nc2c(c1N)/C(=C/c1cccs1)C(=O)N2c1ccc(OC)cc1`, the growth is 28.2%.

Take `O=C(O)COc1ccccc1F`: the growth is 93.5%.

As to `COC1=CC(c2ccc[nH]2)=N/C1=C\c1[nH]c(C)c(C(=O)CCCCC(=O)NCc2ccccc2)c1C`, the growth was 4.21% (active).

As for `Cn1ccnc1C(=O)/C=C/c1ccc(CC(=O)Nc2cc(C(F)(F)F)cc(C(F)(F)F)c2)cc1`, the growth is 78%.

For `c1ccc2c(c1)[nH]c1c2cc[n+]2cc3c(cc12)CCCC3`, the growth was -14.5% (active).

Turning to `O=C(/C=C/c1ccco1)Nc1ncc(Cc2cccc(C(F)(F)F)c2)s1`, the growth is 10.1%.

Take `O=C(Nc1ccc(Cl)c(C(F)(F)F)c1)c1ccc(Nc2ccc(Cl)nn2)cc1`: the growth was 41.3%.

In the case of `O=C1CCc2c(sc3[nH]c(=S)n(-c4ccc(OC(F)(F)F)cc4)c(=O)c23)C1`, the growth is -4.6% (active).

On to `O=S(=O)(Nc1ccc(F)c(Cl)c1)c1ccc(-c2cnc(C3CC3)o2)cc1`, for which the growth is -23.9% (active).

Take `CN(C)CCCOc1c2ccccc2nc2c1oc1ccc(Cl)cc12`: the growth is -3.66% (active).

On to `CC(=O)Nc1ccc(S(=O)(=O)N2C(=O)CCC2C(=O)Nc2ccccc2)cc1` (centres undefined), for which the growth was 40.3%.

Consider `Cc1ccc(S(=O)(=O)Nn2c3c(cc(-c4nc5ccccc5s4)c2=O)CCCCCC3)cc1`, for which the growth is 110%.

In the case of `COC(=O)c1c(C(=O)OC)c2n(CC(=O)Nc3cccc4cccnc34)c3ccccc3n2c1C(=O)c1ccc(C)cc1`, the growth was 98.6%.

(Values after PubChem BioAssay (NCI).)
